In PubChem BioAssay (NCI):
Compounds without any hit were thinned out: in the full panel of roughly 79,000, 15% have a hit. Activity calls are given as the source filed them. No stated cut-off is given here; in the data, active means growth inhibition above about 70%; inactive means the rest.

Assays:
[1] = NCI Yeast Anticancer Drug Screen. Data for the rad50 strain (AID 155);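 further: 0% = growth of vehicle-only cultures of the same strain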; settings: S. cerevisiae rad50 strain growth inhibition; at 50.0 µM; hits give high values
Summary of the method: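 Cells are treated with compound, grown, and their growth is then scored against vehicle-only cultures of the same repair-deficient yeast strain.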

[2] = NCI Yeast Anticancer Drug Screen. Data for the mec2-1 strain (AID 157); settings: S. cerevisiae mec2-1 strain, at 50.0 µM, hits give high values
Summary of the method: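 Readout is yeast growth inhibition, normalised to vehicle-treated controls, in the mec2-1 strain exposed to compound.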

[3] = NCI Yeast Anticancer Drug Screen. Data for the sgs1 mgt1 strain (AID 161);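 further: 0% = growth of cultures given vehicle only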; settings: S. cerevisiae sgs1 mgt1 strain, at 50.0 µM, hits give high values
Summary of the method: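 Yeast cells carrying a defined DNA-repair defect were exposed to test compounds. Growth inhibition was measured relative to vehicle-treated controls.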

[4] = NCI Yeast Anticancer Drug Screen. Data for the cln2 rad14 strain (AID 165);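 further: 0% = growth equal to vehicle treated cultures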; settings: S. cerevisiae cln2 rad14 strain, at 50.0 µM, hits give high values
Summary of the method: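 Relative to vehicle controls, growth inhibition of compound-treated cln2 rad14 yeast was recorded.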

[5] = NCI Yeast Anticancer Drug Screen. Data for the bub3 strain (AID 167); settings: S. cerevisiae bub3 mutant strain, at 50.0 µM, hits give high values
Summary of the method: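 Part of a panel of yeast mutants defective in DNA damage repair or cell cycle regulation. Each strain is grown with compound, and inhibition is calculated relative to solvent-treated cultures.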

[6] = NCI Yeast Anticancer Drug Screen. Data for the mlh1 rad18 strain (AID 175); settings: S. cerevisiae mlh1 rad18 strain growth inhibition; at 50.0 µM; hits give high values
Summary of the method: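 Test agents were incubated with a yeast strain of defined genotype (DNA damage repair defect). Inhibition of growth was derived by comparison with vehicle-exposed cultures.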

Measured: growth inhibition

CC(=O)Nc1cc2c(cc1C=O)OCO2
inactive: [1] 19.6% | [2] 9.7% | [3] -0.6% | [4] -32.3% | [5] -2.5% | [6] 11.3%

Cc1ccc2[nH]c(C)c(C(=O)c3ccncc3)c2c1
inactive: [1] -2.75% | [2] -15.4% | [3] 4.15% | [4] -8.35% | [5] -10.7% | [6] -9.45%

CCOC(=O)c1nc2cc(N3CCOCC3)c(F)cc2[nH]c1=O
inactive: [1] 16.9% | [2] 23.6% | [3] 23.2% | [4] 3.45% | [5] 28.2% | [6] 34%

Cc1ccc(S(=O)(=O)NC2C(=O)c3ccccc3C(=O)C2n2ccnc2)cc1 (stereo not drawn)
inactive: [1] 4.85% | [2] -1.8% | [3] 0.75% | [4] 2.75% | [5] 7.8% | [6] -21.5%

NC(N)=Nc1cccc2c1CC=CC2
inactive: [1] 0.2% | [2] -3.45% | [3] -5.3% | [4] -5.7% | [5] 2% | [6] -0.2%

CNc1ncnc2c1ncn2C
inactive: [1] 20.8% | [2] 24.5% | [3] -7.1% | [4] -17.1% | [5] 1.6% | [6] -2.1%

CC(O)C([NH-])C(=O)O.CC([NH-])C(=O)O.[Cu+2] (stereo not drawn)
inactive: [1] 26.6% | [2] 15.7% | [3] 6.95% | [4] 12.7% | [5] 13.3% | [6] 15.4%

Cc1ccc(S(=O)(=O)N/N=C2\CCC3(C)C(CCC4C3CCC3(C)C(C(C)CCCC(C)C)CCC43)C2)cc1 (stereo not drawn)
inactive: [1] 42.3% | [2] 17.8% | [3] 35.3% | [4] 27.6% | [5] -4% | [6] 33.9%

CCCCCC1OC1CC1OC1CCCCCCCC(=O)O (stereo not drawn)
inactive: [1] -5.5% | [2] -21.1% | [3] -3.85% | [4] -14.8% | [5] -12.8% | [6] -13.4%

CC(C)(C)n1c(=O)n(-c2ccccc2)n(C(C)(C)C)c1=O
inactive: [1] 45.5% | [2] -11.8% | [3] -28.2% | [4] 3% | [5] -27.7% | [6] -11%

CCCCCCCC/C=C\CCCCCCCC(=O)Cl
inactive: [1] -19% | [2] -33.8% | [3] -14% | [4] -55.9% | [5] -8.85% | [6] -23.1%

COC(=O)c1cc2cc3ccccc3cc2cc1C(=O)OC
inactive: [1] 1.7% | [2] 14.4% | [3] 11.8% | [4] -13.4% | [5] -26.1% | [6] -8.8%

CN(C)c1nc(=NCc2ccncc2)ss1
inactive: [1] -38.2% | [2] 8.45% | [3] 2% | [4] -45.4% | [5] 5.85% | [6] -16.8%

COc1nc(OC)c2[nH]cnc2n1
inactive: [1] 17.6% | [2] 15.3% | [3] 13.1% | [4] -38.7% | [5] -1.35% | [6] 14.7%

O=C(O)CC1OCC=C2C[N+]3([O-])CCC45c6ccccc6NC4C1C2CC53 (stereo not drawn)
inactive: [1] -1.5% | [2] 19.7% | [3] -16.1% | [4] -31.9% | [5] -35.4% | [6] 10.6%

CCC(CC)COC(=O)c1ccccc1
inactive: [1] 0.95% | [2] -7.05% | [3] -3.75% | [4] -14.8% | [5] 17.2% | [6] -0.75%

OC1c2ccccc2OC2(N3CCCC3)CCCCC12 (stereo not drawn)
inactive: [1] -5.6% | [2] -29.9% | [3] -13.2% | [4] -15.7% | [5] -26.4% | [6] 1.2%

CC1(c2ccc(Cl)cc2)NC(=O)N(CC(N)=O)C1=O (stereo not drawn)
inactive: [1] 3.6% | [2] -0.1% | [3] -10.8% | [4] -11% | [5] -7.8% | [6] 8.6%

COC(=O)Oc1nn(C(=O)OC)c(=O)c2ccccc12 (tested in a mixture with another compound)
inactive: [1] -5.85% | [2] 3.1% | [3] 3% | [4] -0.8% | [5] 11.3% | [6] 33.5%

CCC1C(=O)Nc2ccccc21 (stereo not drawn)
inactive: [1] 16.4% | [2] 16.9% | [3] 1.3% | [4] 7.85% | [5] 13.8% | [6] 8.5%

C[N+]1(CCC(=O)c2ccco2)CC2CCC(CC2)C1 (stereo not drawn)
inactive: [1] 3.9% | [2] -18.1% | [3] -37.1% | [4] -24.9% | [5] -68.7% | [6] 0.45%

CC1(C)NC(c2ccccc2)c2ccsc2-n2cccc21 (stereo not drawn)
inactive: [1] -27.7% | [2] -29.7% | [3] -15.7% | [4] 18.9% | [5] -9.85% | [6] -8.6%

COc1cc(CNc2nc3c(N)cc(C(F)(F)F)cc3nc2-c2ccccc2)cc(OC)c1OC
inactive: [1] 0.25% | [2] -9.35% | [3] 6.6% | [4] 17.6% | [5] -11.3% | [6] -25.6%

O=C1CC(c2ccc(Cl)cc2)NC(c2ccc(Cl)cc2)C1 (stereo not drawn)
inactive: [1] 13.6% | [2] 2.35% | [3] 8.55% | [4] 11.2% | [5] 6.4% | [6] 14.8%

c1ccc(C(CCN2CC3CCC(CC3)C2)c2ccccc2)cc1
inactive: [1] 14.6% | [2] -21.4% | [3] -17.9% | [4] -22.6% | [5] -21.9% | [6] 22.6%

Cc1cc2c(c(O)c1-c1c(C)cc(O)c3c1C(=O)C=CC3=O)C(=O)C=CC2=O
inactive: [1] -7.1% | [2] -43.4% | [3] -8.5% | [4] -0.2% | [5] -27.9% | [6] -43.2%

Cc1cc(C)c(COCc2c(C)cc(C)cc2C)c(C)c1
inactive: [1] 19% | [2] 10.1% | [3] -0.55% | [4] -34.1% | [5] -2% | [6] 12.8%

CC(=O)NCC(O)c1ccc([N+](=O)[O-])cc1 (stereo not drawn)
inactive: [1] -23.3% | [2] -31.1% | [3] 1.4% | [4] 7% | [5] -14.1% | [6] -23%

C=C1CC(CC(=O)C(C)CC2CC(=C)C(=O)O2)OC1=O (stereo not drawn)
inactive: [1] 14.1% | [2] -30.9% | [3] 14.9% | [4] 8.4% | [5] 24.5% | [6] 26.3%

COc1c(C)cc(Cc2ccc3c(c2)OCO3)cc1C
inactive: [1] -7.8% | [2] -12.9% | [3] 4.2% | [4] -22% | [5] -10.6% | [6] -5.3%

Cc1cc(Br)c(O)c(-c2cscn2)c1
inactive: [1] -17.6% | [2] -34.8% | [3] 11.8% | [4] 28.9% | [5] 16.8% | [6] 3%

O=c1[nH]c(N2CCN(c3ccccc3)CC2)nc2cc3ccccc3cc12
inactive: [1] 2.55% | [2] -10.6% | [3] -13.6% | [4] -26.8% | [5] -5.15% | [6] -16.9%

Cc1ccc2c(c1)CC1(C2=O)[C@H](c2ccccc2)C2C(=O)c3ccc(C)cc3C2[C@H]1c1ccccc1 (stereo partly drawn)
inactive: [1] -14.8% | [2] 13.5% | [3] -0.15% | [4] -11.1% | [5] 14.6% | [6] 9.5%

CCC(=O)Oc1ccccc1OC
inactive: [1] -28.8% | [2] -7.25% | [3] -6.05% | [4] -0.3% | [5] -31.9% | [6] -16.9%

NC(=O)c1ccccc1C(=O)c1ccccc1
inactive: [1] -35% | [2] 1.85% | [3] -8.6% | [4] -20.1% | [5] -27.1% | [6] -10.3%

Cc1ccc(NC(=S)NCC2CCCO2)cc1C (stereo not drawn)
inactive: [1] 9% | [2] 7.2% | [3] 10.6% | [4] 8.85% | [5] 19.4% | [6] 14.7%

CC(NC(=O)C(C)NC(=O)C(N)CCP(C)(=O)O)C(=O)O (stereo not drawn)
inactive: [1] -20.6% | [2] -15% | [3] -15.2% | [4] -8.2% | [5] -12.2% | [6] -9.2%

CCC(C)OC(=S)S.[Cu+2] (stereo not drawn)
inactive: [1] -23.6% | [2] 19.4% | [3] -0.85% | [4] -4.8% | [5] -76.5% | [6] -44.9%
